Among the data in PubChem BioAssay (EPA / NIEHS) are outcome and AC50 values, retold here.

Where “and” joins values, the source holds several entries; their conditions need not be identical. Equal values may be shown once. Calls of active or inactive are those of the source. Rule for the calls: active = hit-call score of the fitted dose curve at least 0.9, where 1 is the maximum; inactive = score below 0.9.

Read-out in the experiment: Macrophage colony-stimulating factor (MCSF), CSF1 (gene 1435)
Kind of experiment: BSK_LPS_MCSF: BioMAP Diversity Plus: LPS Assay for Macrophage colony-stimulating factor (MCSF) Biomarker Activity (AID 2283083). The note with it: primary human HUVEC with PBMC; actives raise or lower the signal. How it is done:
BSK_LPS is a cell-based, multiplexed-readout assay that uses umbilical vein endothelium and peripheral blood mononuclear cells, a human vascular primary cell co-culture, with measurements taken at 24 hours after chemical dosing in a 96-well plate.BSK_LPS_MCSF is an assay component measured in the BSK_LPS assay. It measures M-CSF antibody related to regulation of gene expression using ELISA technology.Data from the assay component BSK_LPS_MCSF was analyzed into 1 assay endpoint. This assay endpoint, BSK_LPS_MCSF, was analyzed with bidirectional fitting relative to DMSO as the negative control and baseline of activity. Using a type of binding reporter, gain or loss-of-signal activity can be used to understand changes in the signaling as they relate to the gene CSF1. Furthermore, this assay endpoint can be referred to as a primary readout, because this assay has produced multiple assay endpoints where this one serves a signaling function. To generalize the intended target to other relatable targets, this assay endpoint is annotated to the cytokine intended target family, where the subfamily is colony stimulating factor.
The levels of cell surface (or secreted, indicated by the prefix "s") biomarker endpoints were measured by ELISA. Overt cytotoxicity to cells in confluent adherent cultures (all systems other than the BT system) was assessed by measuring total protein levels using sulforhodamine B (SRB) staining in parallel cultures at the time of biomarker measurements, indicated as SRB endpoints. For proliferation assays for adherent cell types, individual cell types are cultured at sub-confluence and relative cell numbers quantified by SRB staining at time points optimized for each system (48 h: 3C and CASM3C systems; 72 h: BT and HDF3CGF systems; 96 h: SAg system). SRB was performed by staining cells with 0.1% SRB after fixation with 10% TCA and reading wells at 560 nm.Viability and proliferation of PBMC (T cells) was quantified by Alamar Blue reduction for the SAg and BT systems. For PBMC viability (referred to as PBMC Cytotoxicity within the assay endpoint names), cells were plated (75,000/well in a 96-well plate) and then chemical samples added for 1 h before addition of activators, SEB and TSST-1 (20 ng/mL final concentration each). Cells were incubated for 90 h. Then, Alamar Blue (20 uL/well) (Invitrogen, Cat DAL1100) was added for 6 h, and the plates were read with a fluorescence microplate reader at 546/580 nm (excitation/emission). For PBMC proliferation, cells were plated and activated as above but incubated for only 16 h prior to addition of Alamar Blue. Plates were read after 6 h.
Consider `OCC(F)(OC(F)(F)C(F)(OC(F)(F)C(F)(F)C(F)(F)F)C(F)(F)F)C(F)(F)F` (stereo not given), for which the outcome was inactive. On the same count and under the same terms, then `C[C@]12CC[C@@H]3c4ccc(O)cc4CC[C@H]3[C@@H]1CC[C@@H]2O`, with “inactive”; and `CCCCCCCC1CCCC1=O` (stereo not given), with “inactive”. The same measure, in the same setting: the result for `O=C(O)C(F)(F)C(F)(F)C(F)(F)C(F)(F)C(F)(F)C(F)(F)C(F)(F)C(F)F` reads “inactive”; that for `CC(C)(CO)CO`, “inactive”; that for `c1ccc(OCCOc2ccccc2)cc1`, “inactive”. In the case of `CC1=CC(C)C(C=O)C(C)C1` (stereo not given) (tested in a mixture with another compound), the outcome was inactive. With `COC(=O)c1ccc(C(=O)OC)cc1`, the result was inactive.

Consider `CC(=O)CCC=C(C)CCC=C(C)C`, for which the outcome was inactive. Regarding `C=CC(=O)OCC(CO)(COC(=O)C=C)COC(=O)C=C`, the AC50 (usually the concentration at which the activity in the assay is half-maximal) is 0.379 µM (active). On to `CCCCN(CCO)CCO`, for which the result was inactive. On the same count and under the same terms, then `O=C(O)C(F)(F)OC(F)(F)C(F)(F)OC(F)(F)C(F)(F)C(F)(F)C(F)(F)F`, with “inactive”. As for `O=S1(=O)CC(Cl)(Cl)C(Cl)(Cl)C1`, the half-maximal activity concentration (AC50) is 0.71 µM (active). On to `CC1(C)[C@H](C=C(Cl)Cl)[C@H]1C(=O)OCc1cccc(Oc2ccccc2)c1`, for which the outcome was inactive. The same measure, in the same setting: the result for `OCCN1CCOCC1` reads “inactive”; that for `CC(=O)OC(C)(C)C1CC=C(C)CC1` (stereo not given), “inactive”.

Turning to `C=C(C)C(N)=O`, the outcome was inactive. Still for that read-out and setting: then `CCn1cc(C(=O)O)c(=O)c2ccc(C)nc21`, with “inactive”. Same read-out and setting: then `CCCCCCCCCC(=O)OCC`, with “inactive”; and `CC(C)Cc1ccc(C(C)C(=O)O)cc1` (stereo not given), with “inactive”; and `COc1ccccc1NC(=O)CC(C)=O`, with “inactive”. Regarding `CCCCCCCCCCCCS`, the AC50 was 31.4 µM (active). `Nc1ccc(N)c([N+](=O)[O-])c1`: the result was inactive. Still for that read-out and setting: then `CCCCOCCOCCO`, with “inactive”. Still for that read-out and setting: then `CC(=O)OCC=C(C)CCC=C(C)CCC=C(C)C`, with “inactive”. With `CC/C(=C(\c1ccccc1)c1ccc(OCCN(C)C)cc1)c1ccccc1`, the half-maximal activity concentration (AC50) was 15.3 µM (active) and 8.1 µM (active). As to `CC=CC(=O)C1=C(C)C=CCC1(C)C`, the outcome was inactive. As to `C#C[C@]1(O)CC[C@H]2[C@@H]3CCc4cc(O)ccc4[C@H]3CC[C@@]21C`, the result was inactive.

With `CC(C)CCCC(C)(C)O`, the outcome was inactive. On to `c1ccc2c(c1)-c1ccc3ccc4cccc5cc-2c1c3c45`, for which the AC50 was 1.38 µM (active). With `C=C(C)C(=O)OCCC(F)(F)C(F)(F)C(F)(F)C(F)(F)C(F)(F)C(F)(F)C(F)(F)C(F)(F)F`, the result was inactive. In the case of `CC(C)(C)c1cccc(O)c1`, the result was inactive. Same read-out and setting: the result for `O=C1OC2(c3ccc(O)cc3Oc3cc(O)ccc32)c2ccccc21` reads “inactive”; that for `CCOC(=O)CCCCCCCCC(=O)OCC`, “inactive”; that for `NC(=O)c1c(Cl)cccc1Cl`, “inactive”. With `C=C1CC/C=C(\C)CC[C@@H]2[C@@H]1CC2(C)C`, the AC50 was 31.6 µM (active). Turning to `O=S(=O)(O)C(F)(F)C(F)(F)OC(F)(F)C(F)(F)F`, the outcome was inactive. The same measure, in the same setting: the result for `CCC(=O)OCC=Cc1ccccc1` reads “inactive”; that for `C=C(F)C(=O)OC(C(F)(F)F)C(F)(F)F`, “inactive”; that for `CCCO[Si](OCCC)(OCCC)OCCC`, “inactive”.
